Each structure is given as a SMILES string.

Assay type in all cases: functional
Assay [1] has as its target Solute carrier family 2, facilitated glucose transporter member 1 (Homo sapiens) (UniProt P11166). The assay is described as follows: ST_JUDE_LEISH: Cytotoxicity at 2uM final concentration against transgenic Leishmania Mexicana promastigotes LmGLUT1 that are glucose transport deficient and complemented with the human glucose transporter GLUT1. Activity is measured by DNA content using SYBR green in vitro.

For assay [2], the target named is Hexose transporter 1 (Plasmodium falciparum) (UniProt O97467). The assay is described as follows: ST_JUDE_LEISH: Cytotoxicity at 2uM final concentration against transgenic Leishmania Mexicana promastigotes LmPfHT that are glucose transport deficient and complemented with the Plasmodium falciparum hexose transporter. Activity is measured by DNA content using SYBR green in vitro.

Assay [3] concerns the target Glucose transporter (Leishmania mexicana) (UniProt O61059). The assay is described as follows: ST_JUDE_LEISH: Cytotoxicity at 2uM final concentration against transgenic Leishmania Mexicana promastigotes LmGT2 that are glucose transport deficient and complemented with the L. Mexicana glucose transporter 2. Activity is measured by DNA content using SYBR green in vitro.

Sequence of Solute carrier family 2, facilitated glucose transporter member 1 (Homo sapiens) (P11166 whole entry): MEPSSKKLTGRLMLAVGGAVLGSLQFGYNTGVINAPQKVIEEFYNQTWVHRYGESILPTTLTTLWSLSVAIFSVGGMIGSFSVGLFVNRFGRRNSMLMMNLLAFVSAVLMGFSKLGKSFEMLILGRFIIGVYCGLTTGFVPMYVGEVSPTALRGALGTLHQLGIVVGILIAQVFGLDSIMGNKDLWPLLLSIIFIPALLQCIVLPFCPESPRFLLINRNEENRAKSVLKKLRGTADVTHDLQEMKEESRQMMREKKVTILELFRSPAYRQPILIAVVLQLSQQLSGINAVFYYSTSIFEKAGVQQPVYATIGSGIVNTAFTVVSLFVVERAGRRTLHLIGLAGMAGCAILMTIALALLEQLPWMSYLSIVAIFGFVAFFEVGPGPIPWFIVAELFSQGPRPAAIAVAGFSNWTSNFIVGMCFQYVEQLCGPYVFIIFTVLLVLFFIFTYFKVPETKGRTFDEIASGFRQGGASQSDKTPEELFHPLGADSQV

In general, inhibition refers to the drop in the measured response relative to a control, in per cent. For `COc1ccc(S(=O)(=O)N(c2cc(Br)cc3c2OCC3)S(=O)(=O)c2ccc(OC)c(N3CCN(C)CC3)c2)cc1N1CCN(C)CC1`, the values for the inhibition in assay [1], in assay [2] and in assay [3] were 0.39%, 0.62% and 0.55%, respectively.
Taken in the same sequence, the figures for `O=C(CCCCCNC(=O)c1ccc(O)c(-c2ccc(Cl)c(Cl)c2)c1)NCCc1ccc(Cl)c(Cl)c1` were -0.22%, 0.09% and 0.33%.
For `CNCC(C)(C)c1nc(-c2ccc(Cl)c(O)c2)c(-c2ccncc2)[nH]1`, in that order: -1.98%, -1.37% and -3.28%.
For `CS(=O)(=O)N(c1ccc(F)cc1)c1cc(C(=O)N[C@@H](Cc2ccccc2)[C@H](O)CNCc2cccc(C(F)(F)F)c2)cc(N2CCCC2=O)c1`, in that order: 1.67%, -0.54% and -1.53%.
As to `COc1ccc2c(c1)[nH]c1c(C=Cc3ccccc3)nccc12`, the inhibition in assay [1] was determined as 6.16%; in assay [2], 5.09%; in assay [3], 3.77%.
Taken in the same sequence, the figures for `Cc1ccccc1C1CCN(C2CCC(NC(=O)c3csc(-c4cccc(Cl)c4)n3)CC2)CC1` (stereo not drawn) were 9.21%, 12% and 8.46%.
For `CCCCCCN1CCC(CNCc2cccc([N+](=O)[O-])c2)CC1`, in that order: 5.28%, 9.36% and 5.95%.
Regarding `CCc1ccc(NC(=O)c2ccc(CN3CCCN(Cc4cccc(O)c4)CC3)cc2)cc1`, the values for the inhibition in assay [1], in assay [2] and in assay [3] were -0.63%, -1.78% and 2.57%, respectively.
Turning to `O=C(Nc1ccc(-c2nc3ccccc3[nH]2)cc1)c1ccc(N2CCCC2)c([N+](=O)[O-])c1`, the inhibition in assay [1] came out at 0.71%; in assay [2], 2.01%; in assay [3] it was 1.2%.
Taken in the same sequence, the figures for `Oc1ccc(CCNc2nc(NCCOc3ccccc3-c3ccccc3)nc(N3CCNCC3)n2)cc1` were 1.26%, 0.85% and 1.75%.
Regarding `CC(C)(Oc1c(C2CCN(CCCCNC(=O)c3ccc(-c4ccc(Cl)cc4)cc3)CC2)ccc2c1CCCC2)C(N)=O`, the inhibition in assay [1] was -2.15%; in assay [2] it was -0.94%; in assay [3], -1.84%.

The values are drawn from ChEMBL document CHEMBL3433997, “St. Jude Leishmania screening dataset” (2016).
